{"source": "paper PMC8384837", "about": "“Expanding the binding specificity for RNA recognition by a PUF domain”", "test_in_all_cases": "yeast three-hybrid, YBZ-1, SC-Leu-His + 0.5 mM 3-AT, 4 days", "settings_in_all_cases": "tags: N-Gal4 AD-HA kept; label: inside an RPR1-promoter hybrid RNA with tandem MS2 sites; ssRNA", "key": {"PUM1 PUF domain R5-GKD": {"target": "PUM1 PUF domain R5-GKD (Homo sapiens, UniProt Q14671 828-1176, C1007G;R1008K;Q1011D)", "how_it_was_run": "(§1)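 Each repeat of the Pumilio-1 PUF domain was randomized at its three base-contacting residues, and these libraries were co-expressed from a centromeric plasmid with matching RNA elements in strain YBZ-1. After four days on SC-Leu (input) or SC-Leu-His + 0.5 mM 3-AT (selection), the repeat regions were PCR-amplified and Illumina-sequenced. The interaction score compares variant frequency between input and selection as a log change, computed in log2 with a pseudocount of 1 for absent variants.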"}, "PUM1 PUF domain R5-GCR": {"target": "PUM1 PUF domain R5-GCR (Homo sapiens, UniProt Q14671 828-1176, C1007G;R1008C;Q1011R)", "how_it_was_run": "as §1"}, "PUM1 PUF domain R5-KPL": {"target": "PUM1 PUF domain R5-KPL (Homo sapiens, UniProt Q14671 828-1176, C1007K;R1008P;Q1011L)", "sequence (Q14671 828-1176 C1007K/R1008P/Q1011L)": "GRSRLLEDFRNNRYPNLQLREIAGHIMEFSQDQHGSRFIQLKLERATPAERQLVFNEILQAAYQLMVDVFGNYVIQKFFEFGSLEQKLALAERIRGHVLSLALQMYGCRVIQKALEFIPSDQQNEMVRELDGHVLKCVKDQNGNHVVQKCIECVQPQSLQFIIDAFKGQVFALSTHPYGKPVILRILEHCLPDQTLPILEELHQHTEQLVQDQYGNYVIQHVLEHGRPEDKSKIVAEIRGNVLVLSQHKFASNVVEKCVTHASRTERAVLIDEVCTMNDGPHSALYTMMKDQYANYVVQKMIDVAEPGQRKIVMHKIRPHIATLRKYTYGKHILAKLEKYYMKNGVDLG", "how_it_was_run": "as §1"}, "PUM1 PUF domain R5-KSL": {"target": "PUM1 PUF domain R5-KSL (Homo sapiens, UniProt Q14671 828-1176, C1007K;R1008S;Q1011L)", "how_it_was_run": "as §1"}, "PUM1 PUF domain R4-CFP": {"target": "PUM1 PUF domain R4-CFP (Homo sapiens, UniProt Q14671 828-1176, N971C;H972F;Q975P)", "how_it_was_run": "as §1"}, "PUM1 PUF domain R6-FWL": {"target": "T1, PUM1 PUF domain R6-FWL (Homo sapiens, UniProt Q14671 828-1176, N1043F;Y1044W;Q1047L)", "T1 sequence": "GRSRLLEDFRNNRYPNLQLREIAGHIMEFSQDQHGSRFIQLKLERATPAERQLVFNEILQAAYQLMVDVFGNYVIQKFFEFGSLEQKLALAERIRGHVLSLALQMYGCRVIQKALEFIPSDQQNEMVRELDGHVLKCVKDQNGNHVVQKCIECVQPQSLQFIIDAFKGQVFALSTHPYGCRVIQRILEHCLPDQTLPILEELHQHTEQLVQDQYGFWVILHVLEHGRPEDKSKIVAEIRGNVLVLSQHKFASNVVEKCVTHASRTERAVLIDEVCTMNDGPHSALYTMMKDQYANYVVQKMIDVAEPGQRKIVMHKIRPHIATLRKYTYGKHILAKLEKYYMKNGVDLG", "how_it_was_run": "as §1"}, "PUM1 PUF domain R8-KFH": {"target": "PUM1 PUF domain R8-KFH (Homo sapiens, UniProt Q14671 828-1176, N1122K;Y1123F;Q1126H)", "how_it_was_run": "as §1"}, "PUM1 PUF domain R8-KWW": {"target": "PUM1 PUF domain R8-KWW (Homo sapiens, UniProt Q14671 828-1176, N1122K;Y1123W;Q1126W)", "how_it_was_run": "as §1"}, "PUM1 PUF domain R8-LYA": {"target": "PUM1 PUF domain R8-LYA (Homo sapiens, UniProt Q14671 828-1176, N1122L;Q1126A)", "how_it_was_run": "as §1"}, "PUM1 PUF domain R6-NRQ": {"target": "T2, PUM1 PUF domain R6-NRQ (Homo sapiens, UniProt Q14671 828-1176, Y1044R)", "T2 sequence": "T1 sequence with F216N, W217R, L220Q", "how_it_was_run": "as §1"}, "PUM1 PUF domain R6-FYR": {"target": "T3, PUM1 PUF domain R6-FYR (Homo sapiens, UniProt Q14671 828-1176, N1043F;Q1047R)", "T3 sequence": "T1 sequence with W217Y, L220R", "how_it_was_run": "as §1"}, "PUM1 PUF domain R3-LYQ": {"target": "PUM1 PUF domain R3-LYQ (Homo sapiens, UniProt Q14671 828-1176, C935L;R936Y)", "how_it_was_run": "as §1"}, "PUM1 PUF domain R4-SCM": {"target": "PUM1 PUF domain R4-SCM (Homo sapiens, UniProt Q14671 828-1176, N971S;H972C;Q975M)", "how_it_was_run": "as §1"}, "PUM1 PUF domain R3-RPS": {"target": "PUM1 PUF domain R3-RPS (Homo sapiens, UniProt Q14671 828-1176, C935R;R936P;Q939S)", "how_it_was_run": "as §1"}, "PUM1 PUF domain R3-VHW": {"target": "PUM1 PUF domain R3-VHW (Homo sapiens, UniProt Q14671 828-1176, C935V;R936H;Q939W)", "how_it_was_run": "as §1"}, "PUM1 PUF domain R3-VWF": {"target": "PUM1 PUF domain R3-VWF (Homo sapiens, UniProt Q14671 828-1176, C935V;R936W;Q939F)", "how_it_was_run": "as §1"}, "PUM1 PUF domain R6-HRK": {"target": "T4, PUM1 PUF domain R6-HRK (Homo sapiens, UniProt Q14671 828-1176, N1043H;Y1044R;Q1047K)", "T4 sequence": "T1 sequence with F216H, W217R, L220K", "how_it_was_run": "as §1"}, "PUM1 PUF domain R3-CRH": {"target": "PUM1 PUF domain R3-CRH (Homo sapiens, UniProt Q14671 828-1176, Q939H)", "how_it_was_run": "as §1"}, "PUM1 PUF domain R3-RAS": {"target": "PUM1 PUF domain R3-RAS (Homo sapiens, UniProt Q14671 828-1176, C935R;R936A;Q939S)", "sequence (Q14671 828-1176 C935R/R936A/Q939S)": "as the sequence (Q14671 828-1176 C1007K/R1008P/Q1011L) above, with C108R, R109A, Q112S, K180C, P181R, L184Q counted along it", "how_it_was_run": "as §1"}, "PUM1 PUF domain R2-GFD": {"target": "PUM1 PUF domain R2-GFD (Homo sapiens, UniProt Q14671 828-1176, N899G;Y900F;Q903D)", "how_it_was_run": "as §1"}}, "note": "Residue numbers refer to the chain shown, from its start.", "data": [{"sequence": "GGCUAGAACUAGUGGAUCCCCCGGCGCCCGGCGGCUCGAGCCCGGGUAAGUGUCAAUAGUCUGCAUGCCGCCGGGCGCCAUGCCUGCAGGUCGACUCUAGAAAACAUG", "values": [{"measurement": "binding signal", "setting": "PUM1 PUF domain R5-GKD", "value": "2.2 log2 enrichment (interaction score)"}, {"measurement": "binding signal", "setting": "PUM1 PUF domain R5-GCR", "value": "5.08 log2 enrichment (interaction score)"}, {"measurement": "binding signal", "setting": "PUM1 PUF domain R5-KPL", "value": "4.18 log2 enrichment (interaction score)"}, {"measurement": "binding signal", "setting": "PUM1 PUF domain R5-KSL", "value": "3.79 log2 enrichment (interaction score)"}]}, {"sequence": "GGCUAGAACUAGUGGAUCCCCCGGCGCCCGGCGGCUCGAGCCCGGGUAAGUGUAUAUAGUCUGCAUGCCGCCGGGCGCCAUGCCUGCAGGUCGACUCUAGAAAACAUG", "values": [{"measurement": "binding signal", "setting": "PUM1 PUF domain R4-CFP", "value": "6.56 log2 enrichment (interaction score)"}]}, {"sequence": "GGCUAGAACUAGUGGAUCCCCCGGCGCCCGGCGGCUCGAGCCCGGGUAAGUGAAAAUAGUCUGCAUGCCGCCGGGCGCCAUGCCUGCAGGUCGACUCUAGAAAACAUG", "values": [{"measurement": "binding signal", "setting": "PUM1 PUF domain R6-FWL", "value": "5.88 log2 enrichment (interaction score)"}]}, {"sequence": "GGCUAGAACUAGUGGAUCCCCCGGCGCCCGGCGGCUCGAGCCCGGGUAAGUGUUAAUAGUCUGCAUGCCGCCGGGCGCCAUGCCUGCAGGUCGACUCUAGAAAACAUG", "values": [{"measurement": "binding signal", "setting": "PUM1 PUF domain R5-GKD", "value": "3.71 log2 enrichment (interaction score)"}, {"measurement": "binding signal", "setting": "PUM1 PUF domain R5-GCR", "value": "3.22 log2 enrichment (interaction score)"}, {"measurement": "binding signal", "setting": "PUM1 PUF domain R5-KSL", "value": "3.78 log2 enrichment (interaction score)"}]}, {"sequence": "GGCUAGAACUAGUGGAUCCCCCGGCGCCCGGCGGCUCGAGCCCGGGUAAGCGUAAAUAGUCUGCAUGCCGCCGGGCGCCAUGCCUGCAGGUCGACUCUAGAAAACAUG", "values": [{"measurement": "binding signal", "setting": "PUM1 PUF domain R8-KFH", "value": "3.24 log2 enrichment (interaction score)"}, {"measurement": "binding signal", "setting": "PUM1 PUF domain R8-KWW", "value": "5.85 log2 enrichment (interaction score)"}, {"measurement": "binding signal", "setting": "PUM1 PUF domain R8-LYA", "value": "2.77 log2 enrichment (interaction score)"}]}, {"sequence": "GGCUAGAACUAGUGGAUCCCCCGGCGCCCGGCGGCUCGAGCCCGGGUAAGUGUAAAUAGUCUGCAUGCCGCCGGGCGCCAUGCCUGCAGGUCGACUCUAGAAAACAUG", "values": [{"measurement": "binding signal", "setting": "PUM1 PUF domain R6-NRQ", "value": "7.58 log2 enrichment (interaction score)"}, {"measurement": "binding signal", "setting": "PUM1 PUF domain R8-KFH", "value": "2.89 log2 enrichment (interaction score)"}, {"measurement": "binding signal", "setting": "PUM1 PUF domain R6-FYR", "value": "4.96 log2 enrichment (interaction score)"}, {"measurement": "binding signal", "setting": "PUM1 PUF domain R3-LYQ", "value": "3.33 log2 enrichment (interaction score)"}, {"measurement": "binding signal", "setting": "PUM1 PUF domain R4-SCM", "value": "2.65 log2 enrichment (interaction score)"}, {"measurement": "binding signal", "setting": "PUM1 PUF domain R3-RPS", "value": "0.42 log2 enrichment (interaction score)"}, {"measurement": "binding signal", "setting": "PUM1 PUF domain R8-KWW", "value": "3.43 log2 enrichment (interaction score)"}, {"measurement": "binding signal", "setting": "PUM1 PUF domain R3-VHW", "value": "3.99 log2 enrichment (interaction score)"}, {"measurement": "binding signal", "setting": "PUM1 PUF domain R3-VWF", "value": "5.2 log2 enrichment (interaction score)"}, {"measurement": "binding signal", "setting": "PUM1 PUF domain R5-KSL", "value": "0.96 log2 enrichment (interaction score)"}, {"measurement": "binding signal", "setting": "PUM1 PUF domain R4-CFP", "value": "5.06 log2 enrichment (interaction score)"}, {"measurement": "binding signal", "setting": "PUM1 PUF domain R8-LYA", "value": "1.25 log2 enrichment (interaction score)"}, {"measurement": "binding signal", "setting": "PUM1 PUF domain R6-HRK", "value": "2.98 log2 enrichment (interaction score)"}, {"measurement": "binding signal", "setting": "PUM1 PUF domain R6-FWL", "value": "5.31 log2 enrichment (interaction score)"}, {"measurement": "binding signal", "setting": "PUM1 PUF domain R3-CRH", "value": "3.86 log2 enrichment (interaction score)"}]}, {"sequence": "GGCUAGAACUAGUGGAUCCCCCGGCGCCCGGCGGCUCGAGCCCGGGUAAGUGUAAUUAGUCUGCAUGCCGCCGGGCGCCAUGCCUGCAGGUCGACUCUAGAAAACAUG", "values": [{"measurement": "binding signal", "setting": "PUM1 PUF domain R3-RPS", "value": "3.4 log2 enrichment (interaction score)"}, {"measurement": "binding signal", "setting": "PUM1 PUF domain R3-VWF", "value": "2.85 log2 enrichment (interaction score)"}, {"measurement": "binding signal", "setting": "PUM1 PUF domain R3-RAS", "value": "3.67 log2 enrichment (interaction score)"}]}, {"sequence": "GGCUAGAACUAGUGGAUCCCCCGGCGCCCGGCGGCUCGAGCCCGGGUAAGUGUACAUAGUCUGCAUGCCGCCGGGCGCCAUGCCUGCAGGUCGACUCUAGAAAACAUG", "values": [{"measurement": "binding signal", "setting": "PUM1 PUF domain R4-SCM", "value": "3.79 log2 enrichment (interaction score)"}, {"measurement": "binding signal", "setting": "PUM1 PUF domain R4-CFP", "value": "2.19 log2 enrichment (interaction score)"}]}, {"sequence": "GGCUAGAACUAGUGGAUCCCCCGGCGCCCGGCGGCUCGAGCCCGGGUAAGUGUAAGUAGUCUGCAUGCCGCCGGGCGCCAUGCCUGCAGGUCGACUCUAGAAAACAUG", "values": [{"measurement": "binding signal", "setting": "PUM1 PUF domain R3-VWF", "value": "2.09 log2 enrichment (interaction score)"}]}, {"sequence": "GGCUAGAACUAGUGGAUCCCCCGGCGCCCGGCGGCUCGAGCCCGGGUAAGUGUAAAGAGUCUGCAUGCCGCCGGGCGCCAUGCCUGCAGGUCGACUCUAGAAAACAUG", "values": [{"measurement": "binding signal", "setting": "PUM1 PUF domain R2-GFD", "value": "4.7 log2 enrichment (interaction score)"}]}]}
